For assay [1], the system named is TRPC4 beta (transient receptor potential cation channel C4), mouse. In words: activators of mouse TRPC4 channel, confirmation, cell-based, Fluo4 calcium, HEK293 TRPC4beta/mu-opioid, duplicates, 10 µM (AID 2426;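 active = fluorescence ratio normalized to control raised more than 50% in primary screen plus both repeat runs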). The following applies: Fluo4 calcium fluorescence, at 10 µM; hits give high values.
In assay [2] the test system is transient receptor potential cation channel C4 beta (TRPC4), mouse. Description: activators of mouse TRPC4 channel, confirmation, cell-based, second round, Fluo4, HEK293 TRPC4beta/mu-opioid, 1 µM (AID 2461;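 active = primary screen active and over 50% activation in each of two duplicate runs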). The following applies: Fluo4 calcium fluorescence, at 1 µM; hits give high values.
For assay [3], the system named is TRPC4 (transient receptor potential cation channel C4 beta), mouse. Description: positive allosteric modulators of mouse TRPC4, confirmation, cell-based, second round, Fluo-4, HEK293 TRPC4beta/mu-opioid, 1 µM (AID 2554). The following applies: DAMGO EC20, Fluo-4 calcium flux, at 1 µM; hits give high values. Background: A change in cytosolic calcium serves as a functional read-out for many receptors and channels.

The test system of assay [4] is TRPC4 beta (transient receptor potential cation channel C4), mouse. Description: positive allosteric modulators of mouse TRPC4, confirmation, cell-based, Fluo-4, HEK293 TRPC4beta/mu-opioid (AID 2555;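 active = primary screen hit whose calcium fluorescence ratio, in both repeats, exceeds the weak agonist control mean by 3 SD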). The following applies: DAMGO EC20, Fluo-4 calcium flux, at 10 µM; hits give high values.
Assay [5] has as its target Short transient receptor potential channel 4 (Mus musculus) (UniProt Q9QUQ5). Description: inhibitors of mouse TRPC4 channel, confirmation, cell-based, Fluo4, HEK293 TRPC4beta/mu-opioid (AID 2636;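 active = calcium signal cut by more than 3 SD below the full-agonist control yet still positive, in both repeats and the earlier primary screen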). The following applies: DAMGO, Fluo4 calcium flux, at 10 µM; hits give high values.
Assay [6] shares this target. In words: inhibitors of mouse TRPC4 channel, confirmation, cell-based, second round, Fluo4, HEK293 TRPC4beta/mu-opioid, 1 µM (AID 2637;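 active = calcium signal ratio cut to more than 3 SD under the fully stimulated control mean yet still positive, in both repeats and the primary screen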). The following applies: Fluo4 calcium flux, DAMGO, at 1 µM; hits give high values.
Assay [7] has the same target. In words: mouse TRPC4 channel activators, dose response, cell-based, HEK293 TRPC4/mu-opioid, Fluo-4 calcium (AID 434937;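 active = primary screen activator hit with a dose response curve and TRPC4 channel activation at any tested dose; inactive = no activation, no dose response, or not a primary hit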).
Assay [8] shares this target. In words: TRPC4 positive allosteric modulators, dose response, cell-based, HEK293 TRPC4/mu-opioid, Fluo-4 calcium, EC20 DAMGO (AID 434941;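 active = earlier screen potentiator hit that boosts the TRPC4 ion channel at some dose, with a dose response; inactive = no potentiation, no dose response, or not a prior hit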;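 also: calcium entry triggered by an EC20 dose of DAMGO at the co-expressed mu-opioid receptor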).
Assay [9] shares this target. In words: mouse TRPC4 channel inhibitors, dose response, cell-based, HEK293 TRPC4/mu-opioid, Fluo-4 calcium (AID 434942;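 active = primary screen inhibitor hit that blocks the TRPC4 channel at some tested dose, yielding a dose curve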).
For assay [10], the target named is Short transient receptor potential channel 6 (Mus musculus) (UniProt Q61143). Description: inhibition of mouse TRPC6 channel, confirmation, selectivity assay for TRPC4 inhibitor project, cell-based, HEK293, membrane potential dye, duplicate (AID 434948;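 active = active in primary screen and both duplicates, each dropping signal beyond three positive-control SD with fluorescence still positive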). The following applies: HEK293 TRPC6, membrane potential dye fluorescence, at 10 µM, stimulated with maximal-effect acetylcholine; hits give high values.
Short transient receptor potential channel 6 (Mus musculus), sequence (Q61143 whole entry, looked up): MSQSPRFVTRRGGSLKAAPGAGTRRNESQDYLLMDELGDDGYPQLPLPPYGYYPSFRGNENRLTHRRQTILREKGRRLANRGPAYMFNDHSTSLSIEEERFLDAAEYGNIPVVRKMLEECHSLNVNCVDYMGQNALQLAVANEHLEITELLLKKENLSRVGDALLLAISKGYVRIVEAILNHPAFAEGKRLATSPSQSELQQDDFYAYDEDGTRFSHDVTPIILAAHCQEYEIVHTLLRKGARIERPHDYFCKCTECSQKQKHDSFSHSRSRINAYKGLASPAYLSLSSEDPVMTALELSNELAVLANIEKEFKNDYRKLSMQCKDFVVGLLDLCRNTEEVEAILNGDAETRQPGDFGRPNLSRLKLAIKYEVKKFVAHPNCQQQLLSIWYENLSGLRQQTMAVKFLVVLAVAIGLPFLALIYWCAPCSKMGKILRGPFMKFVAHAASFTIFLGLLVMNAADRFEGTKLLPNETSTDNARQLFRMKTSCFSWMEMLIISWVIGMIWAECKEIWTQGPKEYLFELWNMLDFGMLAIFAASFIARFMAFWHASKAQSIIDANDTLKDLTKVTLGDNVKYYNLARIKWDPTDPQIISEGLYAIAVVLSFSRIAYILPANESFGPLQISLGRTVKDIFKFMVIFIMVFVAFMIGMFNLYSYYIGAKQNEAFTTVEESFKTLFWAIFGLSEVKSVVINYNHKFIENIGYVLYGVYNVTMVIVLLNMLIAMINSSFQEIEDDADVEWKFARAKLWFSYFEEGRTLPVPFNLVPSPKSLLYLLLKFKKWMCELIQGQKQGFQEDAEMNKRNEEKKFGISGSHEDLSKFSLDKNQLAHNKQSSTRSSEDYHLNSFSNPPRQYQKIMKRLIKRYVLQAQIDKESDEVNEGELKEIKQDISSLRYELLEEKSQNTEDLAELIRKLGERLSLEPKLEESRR

For assay [11] the target is unchanged. In words: activation of mouse TRPC6 channel, confirmation, selectivity assay for TRPC4 activator project, cell-based, HEK293, membrane potential dye, duplicate (AID 434950;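 active = membrane potential signal rise above negative control mean plus 3 SD in both duplicates, also active in the earlier TRPC4 screen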). The following applies: HEK293 TRPC6, membrane potential fluorescence, at 10 µM; hits give high values.
Assay [12] has the same target. Description: TRPC6 potentiation by TRPC4 potentiator hits, confirmation, selectivity assay for TRPC4 potentiator project, HEK293 cells, membrane potential dye, duplicate (AID 434952;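 active = compound raising the membrane signal above positive-control mean plus 3 SD in both repeats, and a primary screen hit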). The following applies: HEK293 TRPC6, membrane potential dye fluorescence, at 10 µM, maximal acetylcholine added after compound; hits give high values.
Assay [13] deals with Short transient receptor potential channel 4 (Mus musculus) (UniProt Q9QUQ5). Description: calcium flux activators in TRPC4/5HT1a cells, counter-screen for TRPC4 activator project, cell-based, second counter screen, HEK293 TRPC4/5HT1a, Fluo-4 (AID 434977;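 active = calcium signal rise above buffer-control mean plus 5 SD in both duplicates, and also a hit in the primary screen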). The following applies: Fluo-4 calcium flux, at 10 µM; hits give high values.
Short transient receptor potential channel 4 (Mus musculus), sequence (Q9QUQ5 whole entry, looked up): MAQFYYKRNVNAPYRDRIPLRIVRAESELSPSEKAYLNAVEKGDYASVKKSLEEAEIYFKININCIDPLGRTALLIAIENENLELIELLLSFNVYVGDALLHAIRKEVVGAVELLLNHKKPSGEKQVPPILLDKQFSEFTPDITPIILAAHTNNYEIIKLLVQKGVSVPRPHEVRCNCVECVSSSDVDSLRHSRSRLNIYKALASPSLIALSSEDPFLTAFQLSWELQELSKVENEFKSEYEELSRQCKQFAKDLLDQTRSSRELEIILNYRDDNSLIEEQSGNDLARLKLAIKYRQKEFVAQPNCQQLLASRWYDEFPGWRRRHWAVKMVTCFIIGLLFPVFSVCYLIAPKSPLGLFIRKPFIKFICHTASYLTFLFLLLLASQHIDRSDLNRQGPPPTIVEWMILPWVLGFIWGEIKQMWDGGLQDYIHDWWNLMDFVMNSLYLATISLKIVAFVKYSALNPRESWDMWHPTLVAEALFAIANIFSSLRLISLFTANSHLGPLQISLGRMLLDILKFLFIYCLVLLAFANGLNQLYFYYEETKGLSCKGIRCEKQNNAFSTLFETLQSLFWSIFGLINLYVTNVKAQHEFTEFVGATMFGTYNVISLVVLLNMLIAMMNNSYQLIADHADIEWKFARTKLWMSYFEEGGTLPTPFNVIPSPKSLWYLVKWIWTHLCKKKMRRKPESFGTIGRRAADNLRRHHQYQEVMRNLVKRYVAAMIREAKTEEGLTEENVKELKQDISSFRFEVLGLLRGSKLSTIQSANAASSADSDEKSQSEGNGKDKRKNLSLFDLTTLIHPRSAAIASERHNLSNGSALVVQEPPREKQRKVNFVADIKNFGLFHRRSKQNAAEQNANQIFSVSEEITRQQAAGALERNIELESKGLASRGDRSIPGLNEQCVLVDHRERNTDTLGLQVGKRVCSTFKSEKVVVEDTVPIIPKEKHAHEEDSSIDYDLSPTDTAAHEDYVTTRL
The nature of assay [14]: calcium flux inhibitors in TRPC4/5HT1a cells, confirmation, counter-screen for TRPC4 inhibitor project, cell-based, second counter screen, HEK293 TRPC4/5HT1a, Fluo-4 (AID 434978;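 active = primary screen active whose calcium signal fell more than 3 SD beyond the full-serotonin control mean in both duplicate plates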;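 as to outcome: serotonin given first at submaximal then at maximal dose after compound preincubation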). The following applies: Fluo-4 calcium flux, at 10 µM, serotonin added to trigger calcium flux; hits give high values.
The subject of assay [15] is TRPC4 (mouse), co-expressed with 5HT1a in HEK293. Description: calcium flux potentiators in TRPC4/5HT1a cells, confirmation, counter-screen for TRPC4 potentiator project, cell-based, second counter screen, HEK293 TRPC4/5HT1a, Fluo-4 (AID 434979;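 active = signal rise over 3 SD above mean of control wells given weak agonist, in both repeats and first screen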). The following applies: Fluo-4 calcium flux, at 10 µM, serotonin added at its EC20 dose; hits give high values.
A short description of assay [16]: calcium flux activation in mu-opioid HEK293 cells, confirmation, counter-screen for TRPC4 activator project, cell-based, HEK293 mu-opioid receptor line (AID 449723;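 active = hit in primary screen, with calcium signal over 5 SD above buffer well mean in both duplicates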;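 also: counter screen cells carry the mu-opioid receptor alone and lack TRPC4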). The following applies: Fluo-4 calcium fluorescence, at 10 µM; hits give high values.
Assay [17] in a line: calcium flux enhancement in mu-opioid HEK293 cells, confirmation, counter-screen for TRPC4 allosteric potentiator project, cell-based, HEK293 mu-opioid receptor line (AID 449724;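 active = calcium signal rise more than 3 SD above the low-dose agonist control mean, in both duplicate plates and the primary screen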;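 also: HEK293 cells carrying mu-opioid receptor only with no TRPC4 channel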). The following applies: Fluo-4 calcium flux, at 10 µM, compound added before EC20 DAMGO stimulus; hits give high values.

In PubChem BioAssay one finds outcome, potentiation and inhibition data, which are given here for 14 compounds.

For some of these results: Measured potencies and affinities stand elsewhere. Calls of active or inactive are those of the source.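 The calls were made as follows, unless noted: active = primary screen hit whose fluorescence ratio, in both repeats, exceeds the weak agonist control mean by 3 SD; inactive = the rest.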

In the case of `Cc1sc2ncnc(SCC(=O)N(C)C3CCS(=O)(=O)C3)c2c1C` (stereo not drawn), the outcome in assay [1], in assay [2], in assay [3], in [5], in assay [6] and in assay [7] was inactive. The result in [8], in assay [9], in assay [10], in assay [11], in assay [12] and in assay [13] was inactive. Also, the result in assay [14], in assay [16] and in assay [17] was inactive. For the same compound, the potentiation is 24% (active) in assay [4] and 13.2% (active) in assay [15].
As for `Cc1cc(C)c(C)c(S(=O)(=O)NCc2ccco2)c1C`, the outcome in assay [1], in [2], in assay [3], in [4], in assay [5] and in assay [6] was inactive. Also, the outcome in [7], in assay [8], in assay [9], in [10], in assay [11] and in assay [12] was inactive. In addition, the result in assay [13], in assay [14], in [16] and in [17] was inactive. Further, the potentiation in assay [15] was 28.1% (active).
Consider `O=C(Nc1nc(N2C(=O)c3ccccc3C2=O)n(-c2ccccc2)n1)c1ccc(Cl)cc1`, for which the outcome in assay [1], in assay [2], in assay [3], in assay [4], in assay [5] and in assay [6] was inactive. The result in [7], in assay [8], in assay [9], in assay [10], in assay [11] and in assay [12] was inactive. Besides, the result in [13], in [14], in assay [15], in [16] and in assay [17] was inactive.
For `COC(=O)c1ccccc1N=Nc1c(C)[nH][nH]c1=O`, the result in assay [1], in [2], in [3], in [5], in [6] and in [7] was inactive. Further, the outcome in assay [8], in [9], in [10], in assay [11], in assay [12] and in assay [13] was inactive. Besides, the outcome in assay [14], in assay [16] and in assay [17] was inactive. Moreover, the values for the potentiation in [4] and in assay [15] were 73% (active) and 14.7% (active), respectively.
As to `Cc1ccc(NC(=O)C2CCC(CNC(=O)[C@@H]3Cc4ccccc4CN3)CC2)cc1` (stereo partly drawn), the outcome in assay [1], in assay [2], in assay [3], in assay [4], in assay [5] and in [6] was inactive. For the same compound, the outcome in assay [7], in assay [8], in assay [9], in [10], in assay [11] and in [12] was inactive. Further, the result in [13], in [14], in [15], in assay [16] and in assay [17] was inactive.
As for `COc1cc(Br)cc(C2C3=C(CCCC3=O)N(c3ccc(F)cc3)C3=C2C(=O)CCC3)c1O`, the result in assay [1], in [2], in [3], in [5], in [6] and in assay [7] was inactive. For the same compound, the outcome in [8], in assay [9], in assay [10], in [11], in [12] and in assay [13] was inactive. In addition, the outcome in assay [14], in assay [16] and in assay [17] was inactive. The potentiation is 29% (active) in assay [4] and 31.7% (active) in assay [15].
Consider `Cc1cccc(NC(=O)CNC(=O)CN2C(=O)NC3(CCCCC3C)C2=O)c1C` (stereo not drawn), for which the result in assay [1], in [2], in assay [3], in assay [4], in assay [5] and in assay [6] was inactive. For the same compound, the result in assay [7], in assay [8], in assay [9], in assay [10], in assay [11] and in assay [12] was inactive. Also, the result in assay [13], in assay [14], in assay [15], in [16] and in [17] was inactive.
Take `COc1ccc(CCn2c(N)c(C#N)c3nc4ccccc4nc32)cc1OC`: the result in assay [1], in [2], in assay [3], in assay [4], in [5] and in assay [6] was inactive. Further, the outcome in [7], in assay [8], in assay [9], in assay [10], in assay [11] and in assay [12] was inactive. Besides, the outcome in [13], in assay [14], in assay [15], in [16] and in assay [17] was inactive.
Consider `CC1CC(C)CN(CCCNC(=O)C2CCCN(c3ncnc4c3nc3n4CCCCC3)C2)C1` (stereo not drawn), for which the result in assay [1], in assay [2], in assay [4], in assay [5], in [6] and in [7] was inactive. Moreover, the result in [8], in [9], in assay [10], in [11], in assay [12] and in assay [13] was inactive. For the same compound, the result in [14], in [16] and in assay [17] was inactive. Besides, the values for the potentiation in assay [3] and in assay [15] were 18% (active) and 17.1% (active), respectively.
As for `COc1ccc(CCNCC(O)COc2ccc(OC)cc2C(C)(C)C)cc1` (stereo not drawn), the result in assay [1], in assay [2], in assay [3], in assay [4], in [5] and in assay [6] was inactive. Also, the result in assay [7], in assay [8], in [9], in assay [10], in [11] and in assay [12] was inactive. Besides, the result in assay [13], in [14], in assay [15], in assay [16] and in assay [17] was inactive.
For `CCOc1ccc(CCNC(=O)c2ccc3c(=O)[nH]c4c(C(=O)NC(C)C)sc(=S)n4c3c2)cc1`, the outcome in assay [1], in assay [2], in [5], in assay [6], in [7] and in [8] was inactive. In addition, the outcome in assay [9], in [10], in assay [11], in assay [12], in assay [13] and in [14] was inactive. The result in assay [16] and in assay [17] was inactive. The potentiation in assay [3] is 9% (active); in assay [4], 11% (active); in [15], 7.91% (active).
In the case of `Cc1ccc(Cl)c(OCCN2CCCC(C)C2)c1` (stereo not drawn), the result in assay [1], in [2], in assay [4], in [5], in assay [6] and in assay [7] was inactive. Also, the result in assay [8], in assay [9], in assay [10], in [11], in assay [12] and in assay [13] was inactive. Further, the outcome in [14], in assay [16] and in assay [17] was inactive. In addition, the potentiation in [3] was 25% (active); in [15], 7.06% (active).
`Clc1ccc(OCCn2ccnc2)c(Br)c1`: the result in [1], in [2], in [3], in assay [5], in assay [6] and in [7] was inactive. Also, the result in [8], in assay [9], in [10], in assay [11], in [12] and in [13] was inactive. The outcome in assay [14], in [16] and in assay [17] was inactive. Further, the potentiation in assay [4] is 13% (active); in assay [15], 12.6% (active).
In the case of `CCN(CC)CCn1c(=N)n(CC(O)COc2cccc(C)c2)c2ccccc21` (stereo not drawn), the outcome in assay [1], in [2], in assay [3], in [4], in [6] and in assay [7] was inactive. Moreover, the result in assay [8], in assay [9], in [10], in assay [11], in assay [12] and in assay [13] was inactive. Also, the result in assay [15], in [16] and in assay [17] was inactive. Further, the results for the inhibition in [5] and in assay [14] were 88% (active) and 6.72% (active), respectively.
